Sampled rows, rich in hits. Any-hit rate of the full collection: about 2%.
M1 ag parental = counter-screen for M1 agonists: effect in parental CHO-K1 cells; activation, % at 3 µM; Fluo-8 calcium fluorescence; scaled to maximal ATP response, vehicle zero; AID 602248, 2012; 360,000 tested, 0.48% active; in the data active = activation above about 15%;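 also: untransfected CHO-K1 host cells lacking M1 receptor as counterscreen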
M4 PAM = human M4 muscarinic receptor positive allosteric modulators, primary screen, CHO-K1 cells, Fluo-8 calcium fluorescence | 360,000 tested, 0.4% active | AID 624126, 2012 | activation, % at 3 µM | Muscarinic acetylcholine receptor M4 (Homo sapiens), P08173 | CHO-K1 hM4/Gqi5, ACh EC20; 0% = ACh EC20, 100% = maximal ACh;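 active = activation above its plate's cutoff, the mean activation of sample wells plus 3 SD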
Target sequence (P08173 whole entry, looked up): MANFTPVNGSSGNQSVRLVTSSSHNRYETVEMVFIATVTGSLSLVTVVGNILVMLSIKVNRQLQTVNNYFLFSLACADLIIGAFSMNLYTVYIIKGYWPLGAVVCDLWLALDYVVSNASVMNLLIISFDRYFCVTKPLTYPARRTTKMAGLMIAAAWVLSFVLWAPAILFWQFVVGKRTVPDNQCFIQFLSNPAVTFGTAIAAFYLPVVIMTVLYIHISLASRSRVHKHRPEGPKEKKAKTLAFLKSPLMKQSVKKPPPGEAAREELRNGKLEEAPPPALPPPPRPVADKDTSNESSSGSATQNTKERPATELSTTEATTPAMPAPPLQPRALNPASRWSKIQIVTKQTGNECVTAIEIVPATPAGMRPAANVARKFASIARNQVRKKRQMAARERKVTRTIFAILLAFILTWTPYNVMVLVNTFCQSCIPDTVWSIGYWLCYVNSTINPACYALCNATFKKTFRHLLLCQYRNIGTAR
CHO-K1 Ca antag = M1 antagonist counterscreen hit in parental CHO-K1 cells; 360,000 tested, 0.6% active; inhibition, % at 3 µM; AID 602250; ATP-induced calcium, Fluo-8 fluorescence;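 active = inhibition above a per-plate cutoff, the plate's mean sample inhibition plus 3 SD, cut at about 24% in these data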;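 also: 0% = DMSO plus EC80 ATP and 100% = DMSO alone without ATP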
M4 antag = human M4 muscarinic receptor antagonists, primary screen, CHO cells, Fluo-8 calcium fluorescence | CHO-hM4 cells, ACh EC80 | AID 624125, 2012 | inhibition, % at 3 µM | 360,000 tested, 0.73% active;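 active = inhibition above its plate's cutoff, the mean inhibition of sample wells plus 3 SD, cut at about 27% in these data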;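 also: 0% = acetylcholine EC80 with DMSO and 100% = DMSO without agonist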
CHO-K1 Ca PAM = nonselective calcium activators in parental CHO-K1 cells, primary screen, counter-screen for M1 PAM project, cell-based, Fluo-8 calcium fluorescence, full deck, 1536-well | ATP EC20; 0% at ATP EC20, 100% at ATP max | activation, % at 3 µM | 360,000 tested, 0.02% active;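 active = activation above the run cutoff, the mean activation of all test compounds plus 3 SD, cut at about 40% in these data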;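 also: peak over basal fluorescence ratio in a 140 s read after ATP addition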
M4 ag = human M4 muscarinic receptor agonists, primary screen, CHO-K1 cells, Fluo-8 calcium fluorescence | CHO-K1 hM4/Gqi5; vehicle 0%, full acetylcholine response 100% | Muscarinic acetylcholine receptor M4 (Homo sapiens), P08173 | activation, % at 3 µM | 360,000 tested, 0.14% active;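 active = activation above the run mean over all test wells plus 3 SD, cut at about 32% in these data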;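 also: peak over basal fluorescence ratio per well then scaled between controls; 0% = DMSO wells and 100% = acetylcholine at EC100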
An asterisk follows results filed as active; + = active, no number.

SMILES	M1 ag parental	M4 PAM	CHO-K1 Ca antag	M4 antag	CHO-K1 Ca PAM	M4 ag
CC1CCN(c2c(NCC3CCC(C(=O)N4CCCCC4)CC3)c(=O)c2=O)CC1 (stereo not drawn)	0	-9	28*	-1	-7	2
Cc1ccc(S(=O)(=O)Nc2ccc(NC(=O)Nc3cccc(C(F)(F)F)c3)cc2)cc1	3	-9	2	14	17	4
Nc1c(C(=O)CSc2nnnn2-c2ccccc2)c(=O)[nH]c(=O)n1C1CC1	2	11	-21	-13	30	2
CCOc1cc(/C=N\NC(=O)Cc2ccccc2)ccc1OCC(=O)Nc1ccc(C)c(C)c1	0	9	-5	11	16	0
CC(=O)Oc1cccc(N2C(=O)c3ccc(C(=O)O)cc3C2=O)c1	0	11	-5	-15	13	1
CCc1ccc(OC)c(S(=O)(=O)Nc2ccc(Cc3ccncc3)cc2)c1	15*	-2	12	7	18	13
Cc1ccc(NC(=O)c2cccc(C(=O)Nc3ccc(C)c(C)c3)n2)cc1C	0	-2	3	10	-4	1
CC(C)NC(=O)c1cc(C2CCCCN2C(=O)CCCc2ccccc2)on1 (stereo not drawn)	1	2	-5	-13	21	2
Cc1ccc(S(=O)(=O)N2CCNC(=O)CC2)cc1	23*	9	-4	-2	7	1
COc1ccc(CNC(=O)c2cccc3c(-c4ccc(F)c(F)c4)coc23)cc1OC	9	-8	9	24	-7	11
COc1ccc(Cc2c(C(C)(C)C)nc3cc(C)c(Br)c(C)n23)c(C)c1	0	-3	-12	-14	21	0
COc1ccc(S(=O)(=O)NC(=O)C2(C)CCN2C(=O)Cc2cc(C)cc(C)c2)cc1OC (stereo not drawn)	0	-2	-7	4	6	0
CN(C)CCOC(=O)C1(c2ccccc2)CCCC1	1	-25	-4	77*	13	1
Cc1cc(Cl)ccc1OC(C)C(=O)Nc1ccc(C(=O)Nc2ccccc2C(=O)O)cc1 (stereo not drawn)	0	23*	-5	-11	2	-2
O=C(N/N=C/c1ccncc1)c1nc(-c2ccccc2)n2c1CCCCC2	0	-1	-2	29*	-1	2
CC(C)Cn1c(N)c(C(=O)COC(=O)CCc2nc3ccccc3s2)c(=O)n(C)c1=O	15*	-21	23	14	-11	23
CCN(CC)c1ccc(C(=O)O)cc1	0	-3	25*	0	-13	1
O=C(CCc1nc2ccccc2c(=O)[nH]1)Nc1nc(-c2cccs2)cs1	18*	0	9	-3	9	15
COc1ccc(C2=NN(CCC(=O)NCC3CCCO3)C(=O)CC2)cc1 (stereo not drawn)	1	-1	-12	-6	-7	2
Cc1ccc(N2C(=O)CSC2c2c(F)cccc2Cl)cc1 (stereo not drawn)	0	-30	6	86*	-1	-4
CCOc1ccc(C(C)NC(=O)C2CCC2)cc1 (stereo not drawn)	0	9	24*	4	-14	0
CCC(=O)Oc1ccc2c(c1)OC1(OC(C)=O)OC(C)CC1=C2C (stereo not drawn)	1	-6	-4	12	-13	3
COC(=O)c1ccc(C[n+]2ccccc2)cc1	0	-3	24*	-8	-6	0
CN(C)/C=N/c1nc2nccc(-c3cccc(Cl)c3)n2n1	21*	7	6	-5	9	0
CCC[N+]1(CC#CC(O)(c2ccccc2)C2CCCCC2)CCCCC1 (stereo not drawn)	0	-56	1	97*	-4	0
SMILES	M1 ag parental	M4 PAM	CHO-K1 Ca antag	M4 antag	CHO-K1 Ca PAM	M4 ag
O=C(O)c1ccc(CSc2nnc(COc3ccccc3)o2)cc1	4	-2	-3	6	17	10
Cc1ccc(C(=O)CSC2=C(C#N)C(c3ccco3)CC(=O)N2)c(C)c1 (stereo not drawn)	16*	-14	1	14	16	29
Cc1cc(Nc2ccccc2)nn1C(=O)c1ccccc1	2	-1	-14	-4	19	3
CCOc1cc(/C=N/NC(=O)NN(C)c2ncc(C(F)(F)F)cc2Cl)ccc1O	1	2	-7	-8	15	2
CCCC(=O)Nc1cccc(-c2nc3ccccc3c(=O)o2)c1	-1	25*	1	6	9	-1
CC(O)[C@@H](C(=O)N1CCNCC1)n1cc(CCCCN)nn1 (stereo partly drawn)	0	-20	-9	9	12	+
CCS(=O)(=O)c1ncc(Cl)c(C(=O)Nc2ccc(S(=O)(=O)N(C)c3ccccc3)cc2)n1	1	-14	14	59*	-30	14
Cc1ccc(/C=N/NC(=O)c2nnn(-c3nonc3N)c2-c2ccc3c(c2)OCO3)s1	22*	3	-13	-12	19	11
COc1ccc(OCC(=O)Nc2cccc3ncccc23)cc1	4	-2	26*	-14	-7	2
CCCCn1c(N)c(N(CC)C(=O)c2cc(OC)cc(OC)c2)c(=O)[nH]c1=O	16*	-3	-3	-1	6	1
Cc1c(C(=O)OCC[N+]2(C)CCCCC2)oc2ccccc12	0	-21	-5	13	17	0
O=C(COC(=O)C1CC2C=CC1C2)Nc1cccc(S(=O)(=O)N2CCCCCC2)c1 (stereo not drawn)	16*	-13	19	23	-5	17
CCCNC(=O)c1ccc(C2SCC(=O)N2Cc2ccccc2)cc1 (stereo not drawn)	0	-19	-14	20	19	1
CN(C)CCOC1c2ccccc2CSc2ccccc21 (stereo not drawn)	0	-16	1	98*	5	1
Cc1nc2ccccc2c2c(N)c3ccccc3n12	17*	-2	1	-4	3	2
Cc1cc(C(=O)N2CCC2(C)C(=O)O)c(C)o1 (stereo not drawn)	0	18*	2	-25	-7	1
O=C(NCc1ccccn1)c1ccc(Cl)cc1Cl	0	-3	6	5	5	0
O=C(C1CCN(c2ccc(N3CCOCC3)nn2)CC1)N1CCc2ccccc2C1	0	-17	-7	46*	10	1
COc1cccc(C(=O)COC(=O)c2n[nH]c(=O)c3ccccc23)c1	0	9	-3	-3	8	1
CCCn1c(NCc2ccco2)nc2c1c(=O)n(C)c(=O)n2C	5	-3	-9	-5	16	4
Cc1ccc(OCC(O)Cn2c(=N)n(Cc3ccccc3)c3ccccc32)cc1 (stereo not drawn)	5	-24	1	12	23	33*
Cc1ccc(NC(=O)c2ccccc2NS(=O)(=O)c2ccc(Cl)s2)cc1S(=O)(=O)N1CCOCC1	16*	-10	22	13	0	14
O=C(CN1CCN(c2ccccc2)CC1)Nc1ccc(-n2cnnn2)cc1	0	0	-16	30*	12	2
